For 16 sequences, PBM binding z-score results are on record in the supplement of paper PMC6555819.

What all share (assay): PBM binding z-score (relative to random genomic background probes); higher = stronger binding; sequences stand for … in GC…GCGATTGACAGCGTAGAATGAAGG
Test [1] deals with RARb homodimer (NR concentration 270 nM). An outline of the steps: (§1)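 The probes on custom Agilent 4×180K protein-binding microarrays were double-stranded, with 34-nt variable regions bearing direct-repeat seeds, single-nucleotide variants, half-site ablations and random human genomic background sequences. Incubation lasted 1 h with ligand-free nuclear receptor dimers in PBS pH 7.4, 2% milk, 0.02% Triton X-100, 1 mM DTT, 0.2 mg/mL BSA and 0.4 mg/ml salmon testes DNA. Antibodies against each partner (one per run) detected bound dimers, and fluorescence scans were regression-normalized. Binding z-scores take the random background probes as reference.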

The test system of test [2] is RARg:RXRa (NR concentration 270 nM, RXRa partner concentration 90 nM). The method in brief:
as §1

Test [3] relates to RARg homodimer (NR concentration 270 nM). An outline of the steps: as §1
Test [4] has as its system RXRa DBDmut IVT, anti-RXR (DBD mutation: RXRa K156A/R161A, NR concentration 90 nM). The method in brief: as §1
Test [5] relates to RXRa homodimer (NR concentration 180 nM). An outline of the steps:
as §1

The test system of test [6] is THRa:RXRa (NR concentration 90 nM, RXRa partner concentration 90 nM). The method in brief:
as §1

Test [7] relates to THRa homodimer (NR concentration 90 nM). The method in brief:
as §1

Test [8] concerns VDR:RXRa (NR concentration 270 nM, RXRa partner concentration 90 nM). The method in brief:
as §1

For test [9], the system named is VDR homodimer (NR concentration 270 nM). An outline of the steps:
as §1

For TGTTGTAGATCAGCAGGTTAAGAAAGCTGGCCAA, the PBM binding z-score in test [1] is -0.378; in test [2], -0.266; in [3], -0.294; in [4] it was -1.38; in test [5], -0.118; in [6], -0.32. The PBM binding z-score in test [7] was -1.04; in [8], -0.372; in test [9] it was -0.583.

ATACCATGGTGATCGTGAGGTCGTTGATACTAAC: the PBM binding z-score is 1.18 in [1]; 0.425 in test [2]; 0.264 in test [3]; 0.547 in test [4]; 0.893 in [5]; 2.48 in test [6]. The PBM binding z-score in [7] was 1.85; in test [8], 2.03; in test [9] it was 2.87.

Consider ACTAGCAAGCCAAGTTTGGGTCACTCAAACAAAG, for which the PBM binding z-score in test [1] was 1.51; in test [2] it was 0.717; in test [3] it was 0.562; in test [4], -0.45; in test [5], 0.557; in [6], 2.09. Moreover, the PBM binding z-score in test [7] was 0.807; in test [8], 0.188; in test [9] it was -0.115.

Consider GGAACGAGGGCATTCGAGTTAATAGCATGGCGAT, for which the PBM binding z-score was determined as 0.504 in test [1]; 1.33 in [2]; 1.59 in test [3]; 2.83 in test [4]; 1.09 in [5]; 3.22 in [6]. Also, the PBM binding z-score is -0.196 in test [7], 2.35 in test [8] and 2.58 in test [9].

With AGTCAAAGTTTAGGACGAGGTAACGTAAAGCACG, the PBM binding z-score in [1] was 0.774; in test [2] it was 0.936; in test [3], 1.26; in [4] it was 0.5; in test [5] it was 0.477; in test [6] it was 2.59. Besides, the results for the PBM binding z-score in [7], in [8] and in test [9] were 1.51, 0.00949 and 0.0811, respectively.

Turning to CTCGAAAGATCGTGCTCAGGTGAGTATACCAAAC, the PBM binding z-score in [1] is -0.0864; in [2], -0.0578; in test [3], -0.229; in [4], -0.0478; in [5], -0.33; in [6] it was 1.28. Moreover, the results for the PBM binding z-score in test [7], in [8] and in [9] were 0.584, -0.291 and -0.082, respectively.

Take GCTCGGAGGACACGGTCAGAGCTTTGTCCGTAGA: the PBM binding z-score in test [1] is 1.35; in test [2], 0.822; in [3], 1.71; in test [4], 0.29; in [5], -0.503; in test [6] it was 1.36. Further, the PBM binding z-score in test [7] was 0.245; in [8], -0.792; in test [9] it was -0.453.

In the case of CGAACTAGGTCATTGACAGGCCAGTGAATAGTAA, the PBM binding z-score in [1] is 2.44; in test [2], 4.45; in test [3] it was 4.53; in test [4], 1.99; in test [5], 3.06; in test [6], 2.53. The PBM binding z-score in [7] was found to be 0.248; in [8], 1.88; in test [9] it was 0.674.

As to CCTATTAGTTGACCATAAGGGCAACGGAAGCTCG, the PBM binding z-score in test [1] worked out at 1.92; in [2], 1.29; in test [3] it was 0.865; in [4], 0.278; in test [5], 0.632; in test [6], 1.84. Also, the PBM binding z-score was found to be 1.47 in test [7], 0.803 in test [8] and 0.902 in test [9].

ACTTTCGGGTCAACGAGGTTATAGCACGCGTATA: the PBM binding z-score turned out to be 3.85 in test [1]; 5.69 in test [2]; 5.44 in [3]; 3.12 in [4]; 6.2 in test [5]; 4.62 in test [6]. Also, the results for the PBM binding z-score in test [7], in test [8] and in test [9] were 3.51, 7.85 and 4.05, respectively.

On to CGTCCAAGGTCAAAGGGCAGTGAAGAGATGACGG, for which the PBM binding z-score in test [1] stood at 4.39; in test [2], 6.57; in [3], 6.29; in [4] it was 3.46; in test [5], 7.24; in test [6] it was 4.14. In addition, the PBM binding z-score is 1.86 in test [7], 4.65 in [8] and 2.28 in test [9].

As for CCTCGGAGGACAACATGAGGTCAGAGCTGCCAGA, the PBM binding z-score in [1] worked out at 3.88; in test [2] it was 3.49; in test [3] it was 3.52; in test [4], 1.15; in test [5], 2.13; in test [6], 4.08. Also, the PBM binding z-score in test [7] stood at 3.51; in test [8], 2.98; in [9] it was 2.43.

Consider CCTAGTTAGTCAGGAGGTCACACACCGGATATGA, for which the PBM binding z-score is 4.28 in test [1]; 4.25 in [2]; 3.72 in test [3]; 1.38 in [4]; 4.86 in test [5]; 3.74 in [6]. The PBM binding z-score in test [7] came to 2.73; in test [8] it was 3.97; in [9] it was 3.01.

In the case of CAGCCTACGTCAGGGCCAGTATAGGAGGAACGTT, the PBM binding z-score in test [1] is -0.0418; in [2], -0.371; in [3] it was -0.021; in [4] it was -0.885; in test [5], -0.169; in test [6], -0.415. Besides, the PBM binding z-score in test [7] was -0.292; in test [8], -0.587; in test [9], -0.285.

For CCGACTGGGGCAGAAAGGTTACCATGCCATCCGG, the PBM binding z-score in test [1] is 2.33; in test [2], 1.54; in [3] it was 1.08; in test [4], -1.07; in test [5], 1.72; in [6], 1.05. In addition, the results for the PBM binding z-score in test [7], in [8] and in test [9] were -0.541, 0.756 and -0.201, respectively.

For the sequence TTCCCAAGGTGAAAGGTCGTTGATGCACGCCTTG, the PBM binding z-score amounted to 3.14 in test [1]; 4.25 in [2]; 2.13 in [3]; 0.532 in [4]; 5.91 in test [5]; 3.6 in test [6]. The results for the PBM binding z-score in [7], in [8] and in test [9] were 1.4, 3.35 and 1.52, respectively.
